From the supplement of paper PMC6555819

Tests used:
Experiment in all cases: PBM binding z-score (relative to random genomic background probes); higher = stronger binding; sequences stand for … in GC…GCGATTGACAGCGTAGAATGAAGG
[1] = test system: FXR:RXRa (NR concentration 270 nM, RXRa partner concentration 90 nM)
Procedure, shortened: (§1)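 Antibodies against each partner of ligand-free nuclear receptor dimers (one per run) detected binding on custom Agilent 4×180K protein-binding microarrays after 1 h incubation. The double-stranded probes had 34-nt variable regions carrying direct-repeat seeds, single-nucleotide variants, half-site ablations and random human genomic background sequences. Binding z-scores, from regression-normalized fluorescence, use the random background probes as reference.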

[2] = test system: LXRa:RXRa (NR concentration 270 nM, RXRa partner concentration 90 nM)
Procedure, shortened: as §1

[3] = test system: LXRa homodimer (NR concentration 270 nM)
Procedure, shortened: as §1

[4] = test system: LXRb:RXRa (NR concentration 270 nM, RXRa partner concentration 90 nM)
Procedure, shortened: as §1

[5] = test system: LXRb homodimer (NR concentration 270 nM)
Procedure, shortened: as §1

[6] = test system: PPARa:RXRa (NR concentration 270 nM, RXRa partner concentration 90 nM)
Procedure, shortened: as §1

[7] = test system: PPARg:RXRa (NR concentration 180 nM, RXRa partner concentration 90 nM)
Procedure, shortened: as §1

[8] = test system: PPARg:RXRa 270nM:90nM, anti-RXR (NR concentration 270 nM, RXRa partner concentration 90 nM)
Procedure, shortened: as §1

[9] = test system: PPARg:RXRa 30nM:10nM, anti-RXR (NR concentration 30 nM, RXRa partner concentration 10 nM)
Procedure, shortened: as §1

[10] = test system: PPARg:RXRa 90nM:30nM, anti-RXR (NR concentration 90 nM, RXRa partner concentration 30 nM)
Procedure, shortened: as §1

[11] = test system: PPARg:RXRa DBDmut IVT, anti-RXR (DBD mutation: RXRa K156A/R161A, NR concentration 270 nM, RXRa partner concentration 90 nM)
Procedure, shortened: as §1

[12] = test system: PPARg:RXRa IVT, anti-PPARg (NR concentration 270 nM, RXRa partner concentration 90 nM)
Procedure, shortened: as §1

[13] = test system: PPARg DBDmut:RXRa IVT, anti-PPARg (DBD mutation: PPARg1 K132A/R137A, NR concentration 270 nM, RXRa partner concentration 90 nM)
Procedure, shortened: as §1

[14] = test system: PPARg DBDmut IVT, anti-PPARg (DBD mutation: PPARg1 K132A/R137A, NR concentration 270 nM)
Procedure, shortened: as §1

[15] = test system: PPARg homodimer (NR concentration 180 nM)
Procedure, shortened: as §1

[16] = test system: PXR:RXRa (NR concentration 270 nM, RXRa partner concentration 90 nM)
Procedure, shortened: as §1

[17] = test system: PXR homodimer (NR concentration 270 nM)
Procedure, shortened: as §1

[18] = test system: RARa:RXR (NR concentration 270 nM, RXRa partner concentration 90 nM)
Procedure, shortened: as §1

[19] = test system: RARa homodimer (NR concentration 270 nM)
Procedure, shortened: as §1

[20] = test system: RARb:RXRa (NR concentration 270 nM, RXRa partner concentration 90 nM)
Procedure, shortened: as §1

Sequence | PBM binding z-score [1] | PBM binding z-score [2] | PBM binding z-score [3] | PBM binding z-score [4] | PBM binding z-score [5] | PBM binding z-score [6] | PBM binding z-score [7] | PBM binding z-score [8] | PBM binding z-score [9] | PBM binding z-score [10] | PBM binding z-score [11] | PBM binding z-score [12] | PBM binding z-score [13] | PBM binding z-score [14] | PBM binding z-score [15] | PBM binding z-score [16] | PBM binding z-score [17] | PBM binding z-score [18] | PBM binding z-score [19] | PBM binding z-score [20]
TCTATCAGTTGATTAGGGCAACCGAAACAGCGGA | -0.144 | 0.15 | -0.239 | 0.101 | 0.266 | 0.978 | 0.346 | 1.61 | 3.34 | 2.54 | 1.54 | 1.42 | 0.737 | 0.547 | -0.273 | 0.154 | -0.238 | 0.11 | -0.12 | 0.747
GGAACGAGGGCATTCGAGCTGATAGCATGGCGAT | 0.586 | 0.0957 | -0.939 | -0.339 | -0.953 | 1.17 | 0.733 | 0.363 | -0.239 | -0.177 | 2.71 | 1.64 | -0.32 | -0.167 | -0.0868 | 0.26 | -0.341 | -0.000407 | -0.846 | 1.45
CCTCGGAGGACAGAAGGTCAGAGCGGTCCGCTTT | 1.42 | 1.8 | 0.0694 | 0.843 | -0.863 | 1.78 | -0.185 | 0.642 | -0.618 | 0.0661 | 0.0292 | -0.0958 | -1.49 | -1.9 | 1.2 | 1.91 | -0.289 | 1.91 | 0.122 | 3.18
TCTCGGAGGCCACGAAGGTCAGAGCTTTCCAGAG | 0.966 | 1.34 | -0.257 | 1.25 | -1.36 | 2.21 | 0.256 | 1.82 | 1.63 | 1.54 | 1.55 | 1.81 | -1.16 | -1.03 | 0.239 | 2.19 | 0.613 | 2.29 | -1.17 | 3.38
CGAACGAGGGCATGAGTTGATAGCTAATGCCGAT | 0.677 | 0.398 | -0.532 | 0.00979 | -0.952 | 1.51 | 1.53 | 1.5 | 0.214 | 0.782 | 2.71 | 2.2 | 0.229 | -0.661 | 0.249 | 0.689 | 0.178 | 0.401 | 0.0358 | 2.08
CGTCACAGTTCAAGGTAACGTAACAGAAAGCAGC | 2.2 | 1.91 | 0.443 | 1.52 | 0.237 | 2.46 | 1.29 | 1.19 | 0.243 | 0.61 | 0.275 | 1.23 | 0.33 | 0.734 | 0.946 | 1.93 | 0.75 | 1.78 | 0.462 | 2.73
GCTGCTAGGTCAACTGATGGTCAGCTATAGCTCG | 4.54 | 3.25 | 0.314 | 2.01 | 0.25 | 3.81 | 2.88 | 3.13 | 0.633 | 2.16 | 5.21 | 4.3 | -0.479 | -0.34 | 1.51 | 1.3 | -0.342 | 2.91 | 0.342 | 4.31
CGTCCAAGGTCAGAGAGGTGAGTGAATGCCGAGT | 4.98 | 3.29 | 0.18 | 2.43 | 0.0466 | 4.06 | 2.73 | 2.95 | 0.53 | 1.78 | 2.79 | 3.19 | -0.199 | -0.145 | 3.3 | 3.15 | 1.96 | 3.43 | 0.424 | 4.78
TAGCCTAGGGCAGATCGGGCCAGTATACGCTATA | -0.551 | -0.549 | -0.559 | -0.757 | -1.16 | -0.359 | 0.168 | -0.585 | -0.695 | -0.348 | -0.53 | -0.145 | -0.91 | -1.38 | -0.781 | -0.394 | -0.7 | 0.406 | -1.26 | 0.79
GCTCTTAGTTGAAAGGGCAACCGAATGATTCTCG | 0.354 | 0.538 | 0.194 | 0.812 | -0.185 | 1.77 | 0.987 | 2.26 | 0.632 | 1.71 | 0.37 | 0.474 | 0.11 | -0.335 | 0.85 | 0.654 | -0.0314 | 1.47 | -0.318 | 2.08
CCTACTGGGCCAAAAAGGACATTGATGCCGATAA | -0.363 | -0.495 | -0.28 | -0.539 | -0.727 | -0.00322 | 1.04 | 1.6 | 0.0632 | 1.17 | 3.5 | 2.63 | -0.447 | 0.0111 | 0.363 | -0.396 | 0.177 | -0.191 | 0.526 | 0.68
CCTACTGGGCCAAAAAGGTCATAGATGCCGATAA | 3.54 | 4.14 | 2.44 | 4.1 | -0.00458 | 5.14 | 3.89 | 4.29 | 1.84 | 3.55 | 3.18 | 4.3 | 0.551 | -0.44 | 3.27 | 4.51 | 1.73 | 5.33 | 1.49 | 3.98
ATCTCTAGGTAAAGTTCAGTGCAAGATCGATAGA | 1.53 | 2.29 | 2.02 | 1.43 | 0.722 | 2.52 | 3.48 | 4.48 | 2.63 | 4.43 | 2.92 | 2.81 | 0.415 | 1.22 | 2.51 | 2.32 | 1.67 | 1.49 | 1.38 | 2.78
GGAACGAGGGCAAAGTTGATTGCATCTGTCGACG | 1.25 | 0.976 | -0.336 | 0.888 | -0.546 | 3.9 | 6.23 | 6.84 | 5.63 | 6.92 | 4.27 | 4.05 | 0.0713 | -0.581 | 0.375 | 1.16 | 0.179 | 1.39 | -0.237 | 2.18
ATATGTAGGTTAAGAGTCATTCAGGTTGGTTCGC | 0.855 | 1.47 | 0.703 | 1.18 | 0.774 | 4.58 | 8.36 | 7.68 | 6.62 | 8.28 | 7.43 | 7.13 | 1.39 | 1.44 | 2 | 1.5 | 0.614 | 1.5 | 1.72 | 1.42
TGAATGAGGTTATAAGGTCAGGGAACGTTGCAAA | 5.12 | 4.24 | 0.615 | 3.38 | 0.153 | 5.17 | 5.07 | 5.43 | 2.33 | 4.46 | 2.58 | 4.37 | 1.54 | 1.21 | 2.82 | 4.17 | 0.241 | 5.68 | 0.814 | 3.88
ATCTCTAGGTAAAAGGTCAGTGAATCCCGAGGAT | 3.03 | 3.55 | 1.43 | 3.07 | 1.09 | 6.09 | 9.92 | 8.92 | 8.03 | 9.78 | 3.67 | 5.64 | 1.49 | 2.13 | 2.81 | 3.49 | 0.63 | 4.68 | 1.9 | 4.56
ACTAGCCGGCCAAGTTTGGGTCACTCAAACAAAG | 0.307 | 0.194 | -0.183 | 0.789 | -0.664 | 1.32 | -0.0659 | -0.198 | -1.03 | -0.301 | -0.561 | 0.67 | -0.942 | -0.912 | 0.449 | 0.729 | -0.476 | 1.25 | -0.454 | 1.5
